From PubChem BioAssay (EPA / NIEHS)
Inconclusive results are not listed. Calls of active or inactive are those of the source. Rule for the calls, unless noted: active = hit-call score of the fitted dose curve at least 0.9, where 1 is the maximum; inconclusive = response in the unintended direction; inactive = score below 0.9.

What was measured:
DIO1 (gene 1733) = experiment: CCTE_GLTED_hDIO1: CCTE's human Deiodinase 1 (DIO1) Inhibition Assay, Great Lakes Toxicology and Ecology Division (GLTED) Lab (AID 2283987);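 note: isolated human DIO1 enzyme in a cell-free setup rather than cells; enzyme activity read as free iodide liberated from substrate via Sandell-Kolthoff colorimetry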
How it was run: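 Chemicals are tested on human DIO1 without cells for 3 h. Uninhibited enzyme frees iodide, which speeds cerium(IV) reduction by arsenic and is read by spectrophotometry.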

PGR (gene 5241) [1] = biological target: PGR (gene 5241) (UniProt P06401); experiment: TOX21_PR_BLA_Followup_Antagonist_ratio: Tox21 HEK293 Progesterone Receptor (PR) Antagonism Beta-lactamase Follow-Up Assay, Ratio (AID 2283934)
PGR (gene 5241), sequence (P06401 whole entry, looked up, the tested form may be a part): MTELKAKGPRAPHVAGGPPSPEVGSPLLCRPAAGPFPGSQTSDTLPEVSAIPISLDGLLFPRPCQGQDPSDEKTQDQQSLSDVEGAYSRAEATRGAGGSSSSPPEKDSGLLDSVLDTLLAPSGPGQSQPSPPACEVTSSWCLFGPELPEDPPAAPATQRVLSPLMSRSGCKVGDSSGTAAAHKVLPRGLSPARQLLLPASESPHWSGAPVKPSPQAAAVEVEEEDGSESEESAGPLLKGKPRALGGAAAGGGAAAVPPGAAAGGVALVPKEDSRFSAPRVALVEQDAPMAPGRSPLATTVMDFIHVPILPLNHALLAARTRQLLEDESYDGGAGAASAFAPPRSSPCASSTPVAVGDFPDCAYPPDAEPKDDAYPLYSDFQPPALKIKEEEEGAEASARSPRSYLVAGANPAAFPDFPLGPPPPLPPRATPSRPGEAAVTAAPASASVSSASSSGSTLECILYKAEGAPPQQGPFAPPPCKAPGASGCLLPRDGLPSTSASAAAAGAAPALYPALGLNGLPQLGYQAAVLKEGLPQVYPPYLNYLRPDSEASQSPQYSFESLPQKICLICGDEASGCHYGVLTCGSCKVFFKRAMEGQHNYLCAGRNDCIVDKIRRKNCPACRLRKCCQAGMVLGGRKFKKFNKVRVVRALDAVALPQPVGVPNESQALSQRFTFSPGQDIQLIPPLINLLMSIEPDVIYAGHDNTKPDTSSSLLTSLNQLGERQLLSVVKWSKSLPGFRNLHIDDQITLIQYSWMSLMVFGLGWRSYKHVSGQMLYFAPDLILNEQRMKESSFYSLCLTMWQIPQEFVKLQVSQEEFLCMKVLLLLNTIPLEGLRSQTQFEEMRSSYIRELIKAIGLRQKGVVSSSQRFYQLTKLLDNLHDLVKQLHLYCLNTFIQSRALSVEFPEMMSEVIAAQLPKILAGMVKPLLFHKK
How it was run: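 PR-UAS-bla HEK293T cells in medium with 2% charcoal-stripped FBS were treated with compounds plus 1 nM (final) promegestone (R5020) for 16 hr at 37C. LiveBLAzer B/G FRET substrate was then added for 2 h at room temperature; signal is cleaved/uncleaved substrate ratio versus DMSO.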

[2] = TOX21_PR_BLA_Followup_Agonist_viability: Viability Assessment in the Tox21 HEK293 Progesterone Receptor (PR) Agonism Beta-lactamase Follow-Up Assay (AID 2283935);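 note: signal loss means lower viability so actives are cytotoxic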
How it was run: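 PR-UAS-bla HEK293T cells in 2% charcoal-stripped FBS medium, compound added after 6 hr plating, 16 hr at 37C/5% CO2. After bla FRET read, CellTiter-Glo added; luminescence read after 30 min at room temperature; signal loss marks cytotoxicity.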

[3] = TOX21_PR_BLA_Followup_Antagonist_viability: Viability Assessment in the Tox21 HEK293 Progesterone Receptor (PR) Antagonism Beta-lactamase Follow-Up Assay (AID 2283936);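 note: hits lower the luminescence signal meaning cytotoxicity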
How it was run: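 PR-UAS-bla HEK293T cells (3,000/well, 2% charcoal-stripped FBS) given compound plus R5020 agonist, 16 h at 37C. CellTiter-Glo added after bla read, 30 min at room temperature; luminescence loss indicates cytotoxicity.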

[4] = TOX21_PR_LUC_Followup_Antagonist_viability: Viability Assessment in the Tox21 HEK293 Progesterone Receptor (PR) Antagonism Luciferase Follow-Up Assay (AID 2283940)
How it was run: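 HEK293-PR-A-luc cells, precultured 5 days in assay medium with 10% charcoal-stripped FBS, were seeded at 3,000 cells/well, treated with compounds in DMSO for 16 h at 37C, and viability was read as cellular ATP by CellTiter-Glo luminescence.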

[5] = TOX21_PR_LUC_Followup_Agonist_viability: Viability Assessment in the Tox21 HEK293 Progesterone Receptor (PR) Agonism Luciferase Follow-Up Assay (AID 2283941);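 note: loss of signal means cytotoxicity so actives lower viability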
How it was run: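 HEK293-PR-A-luc cells, pre-cultured 5 days in 10% charcoal-stripped FBS, were seeded at 3,000 cells/well, rested 5 h at 37C, then given compound in DMSO for 16 h at 37C. Cellular ATP was read by CellTiter-Glo luminescence; signal loss indicates cytotoxicity.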

PGR (gene 5241) [6] = biological target: PGR (gene 5241) (UniProt P06401); experiment: TOX21_PR_BLA_Followup_Agonist_ratio: Tox21 HEK293 Progesterone Receptor (PR) Agonism Beta-lactamase Follow-Up Assay, Ratio (AID 2283933)
How it was run: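 PR-UAS-bla HEK293T cells (GAL4-UAS beta-lactamase reporter) in medium with 2% charcoal-stripped FBS received compounds after 6 hr at 37C, then incubated 16 hr. LiveBLAzer FRET substrate added, 2 hr room temperature; cleaved/uncleaved (ch2/ch1) ratio fitted upward versus DMSO.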

PGR (gene 5241) [7] = biological target: PGR (gene 5241) (UniProt P06401); experiment: TOX21_PR_LUC_Followup_Agonist: Tox21 HEK293 Progesterone Receptor (PR) Agonism Luciferase Follow-Up Assay (AID 2283937; active = hit-call score of the fitted dose curve at least 0.9, where 1 is the maximum; inactive = score below 0.9)
How it was run: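 HEK293-PR-A-luc cells, pre-cultured 5 days in medium with 10% charcoal-stripped FBS, were seeded at 3,000 cells/well, rested 5 h at 37C, then exposed to compounds 16 h at 37C; luciferase read by ONE-Glo luminescence after 30 min.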

PGR (gene 5241) [8] = biological target: PGR (gene 5241) (UniProt P06401); experiment: TOX21_PR_LUC_Followup_Antagonist: Tox21 HEK293 Progesterone Receptor (PR) Antagonism Luciferase Follow-Up Assay (AID 2283938);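 note: curve fitted upward as signal gain over DMSO baseline despite antagonist label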
How it was run: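 Luciferase reporter in HEK293-PR-A-luc cells: 16 h compound treatment at 37C, ONE-Glo luminescence detection, DMSO as negative control and baseline.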

[9] = biological target: Thyroid hormone receptor alpha (Rattus norvegicus) + Thyroid hormone receptor beta (Rattus norvegicus) (UniProt P18113+P63059); experiment: TOX21_TR_LUC_GH3_Agonist_Followup: Tox21 GH3 Thyroid Hormone Receptor Agonism Luciferase Follow-Up Assay (AID 2283939)
Thyroid hormone receptor alpha (Rattus norvegicus) + Thyroid hormone receptor beta (Rattus norvegicus), sequence (P63059 whole entry, looked up): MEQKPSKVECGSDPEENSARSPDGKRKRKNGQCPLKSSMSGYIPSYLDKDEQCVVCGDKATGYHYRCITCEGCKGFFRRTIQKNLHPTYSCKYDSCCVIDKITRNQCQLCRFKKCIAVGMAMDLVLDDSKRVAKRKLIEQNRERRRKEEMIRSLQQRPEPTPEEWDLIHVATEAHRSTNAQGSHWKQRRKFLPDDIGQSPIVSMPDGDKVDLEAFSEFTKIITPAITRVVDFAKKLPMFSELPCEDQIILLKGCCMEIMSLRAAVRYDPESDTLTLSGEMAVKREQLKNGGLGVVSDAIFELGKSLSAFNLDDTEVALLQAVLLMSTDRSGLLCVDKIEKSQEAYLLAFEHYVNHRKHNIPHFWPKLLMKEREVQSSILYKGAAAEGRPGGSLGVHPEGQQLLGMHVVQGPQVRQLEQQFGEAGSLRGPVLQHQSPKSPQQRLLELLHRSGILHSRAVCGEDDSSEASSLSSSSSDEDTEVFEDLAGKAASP
Thyroid hormone receptor alpha (Rattus norvegicus) + Thyroid hormone receptor beta (Rattus norvegicus), sequence (P18113 whole entry, looked up): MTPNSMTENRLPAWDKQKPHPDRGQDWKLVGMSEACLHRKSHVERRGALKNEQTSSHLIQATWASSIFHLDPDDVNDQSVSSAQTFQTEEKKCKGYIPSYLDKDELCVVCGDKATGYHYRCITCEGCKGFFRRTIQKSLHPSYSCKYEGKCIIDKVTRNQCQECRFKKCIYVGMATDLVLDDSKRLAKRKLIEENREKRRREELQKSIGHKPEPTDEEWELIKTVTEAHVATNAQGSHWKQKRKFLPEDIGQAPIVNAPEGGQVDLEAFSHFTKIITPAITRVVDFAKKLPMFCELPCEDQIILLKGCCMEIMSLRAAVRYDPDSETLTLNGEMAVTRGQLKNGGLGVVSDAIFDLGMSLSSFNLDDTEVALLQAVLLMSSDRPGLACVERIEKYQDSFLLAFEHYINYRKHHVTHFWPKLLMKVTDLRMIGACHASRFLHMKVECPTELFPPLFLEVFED
How it was run: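 Rat GH3 cells (1,500/well) in serum-free assay medium, treated with 15-point series, 92 uM to 5 nM final, for 24 h at 37C. Luciferase via ONE-Glo luminescence; gain of signal fitted against DMSO, T3 positive control.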

THRA (gene 7067) = THRA (gene 7067) (UniProt P10827); experiment: TOX21_TRA_COA_Agonist_Followup_ratio: Tox21 Thyroid Hormone Receptor alpha Agonism through Coactivator Recruitment Follow-Up Assay, Ratio (AID 2283948; active = hit-call score of the fitted dose curve at least 0.9, where 1 is the maximum; inactive = score below 0.9)
THRA (gene 7067), sequence (P10827 whole entry, looked up, the tested form may be a part): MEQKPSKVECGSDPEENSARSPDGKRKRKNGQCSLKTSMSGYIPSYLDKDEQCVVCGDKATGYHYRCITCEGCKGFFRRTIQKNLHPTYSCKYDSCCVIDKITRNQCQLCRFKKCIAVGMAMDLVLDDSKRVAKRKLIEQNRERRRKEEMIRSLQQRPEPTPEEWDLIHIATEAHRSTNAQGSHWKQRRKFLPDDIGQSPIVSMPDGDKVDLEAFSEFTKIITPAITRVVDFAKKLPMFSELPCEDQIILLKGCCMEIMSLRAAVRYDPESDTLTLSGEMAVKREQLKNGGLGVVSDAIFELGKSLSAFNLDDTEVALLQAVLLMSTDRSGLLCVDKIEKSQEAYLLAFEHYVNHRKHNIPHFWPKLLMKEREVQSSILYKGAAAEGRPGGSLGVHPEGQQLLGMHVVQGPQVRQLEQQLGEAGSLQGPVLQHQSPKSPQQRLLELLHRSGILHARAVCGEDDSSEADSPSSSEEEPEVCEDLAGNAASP
How it was run: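 Agonist-mode biochemical TR-FRET with TRα LBD and SRC-2 coactivator peptide; activity expressed as percent of T3 response over DMSO baseline.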

THRB (gene 7068) [10] = biological target: THRB (gene 7068) (UniProt P10828); experiment: TOX21_TRB_COA_Agonist_Followup_ratio: Tox21 Thyroid Hormone Receptor beta Agonism through Coactivator Recruitment Follow-Up Assay, Ratio (AID 2283963; active = hit-call score of the fitted dose curve at least 0.9, where 1 is the maximum; inactive = score below 0.9)
THRB (gene 7068), sequence (P10828 whole entry, looked up, the tested form may be a part): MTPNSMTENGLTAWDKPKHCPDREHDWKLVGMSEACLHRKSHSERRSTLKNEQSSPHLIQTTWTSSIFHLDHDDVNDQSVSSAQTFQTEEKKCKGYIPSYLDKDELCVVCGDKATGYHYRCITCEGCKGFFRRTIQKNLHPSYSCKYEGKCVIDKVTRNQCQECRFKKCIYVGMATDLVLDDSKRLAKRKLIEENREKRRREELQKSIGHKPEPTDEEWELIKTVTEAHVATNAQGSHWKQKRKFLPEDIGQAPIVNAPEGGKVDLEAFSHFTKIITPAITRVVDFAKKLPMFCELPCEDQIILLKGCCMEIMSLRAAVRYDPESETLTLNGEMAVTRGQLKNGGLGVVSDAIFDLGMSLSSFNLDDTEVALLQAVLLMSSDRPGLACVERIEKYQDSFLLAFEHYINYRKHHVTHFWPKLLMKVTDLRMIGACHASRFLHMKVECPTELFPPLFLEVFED
How it was run: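 Signal is the 520/495 nm emission ratio (excitation 340 nm), scaled between DMSO-only wells as 0% and T3 wells as 100%. It reflects fluorescein-labeled SRC-2 peptide recruitment to GST-TRβ ligand-binding domain detected via terbium anti-GST antibody.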

[11] = biological target: Retinoic acid receptor RXR-alpha (Homo sapiens) (UniProt P19793); experiment: TOX21_TR_RXR_BLA_Agonist_Followup_ratio: Tox21 Thyroid Hormone Receptor beta Retinoid X Receptor alpha (RXRa) Agonism Beta-lactamase (BLA) Follow-Up Assay, Ratio (AID 2283968)
Retinoic acid receptor RXR-alpha (Homo sapiens), sequence (P19793 whole entry, looked up, the tested form may be a part): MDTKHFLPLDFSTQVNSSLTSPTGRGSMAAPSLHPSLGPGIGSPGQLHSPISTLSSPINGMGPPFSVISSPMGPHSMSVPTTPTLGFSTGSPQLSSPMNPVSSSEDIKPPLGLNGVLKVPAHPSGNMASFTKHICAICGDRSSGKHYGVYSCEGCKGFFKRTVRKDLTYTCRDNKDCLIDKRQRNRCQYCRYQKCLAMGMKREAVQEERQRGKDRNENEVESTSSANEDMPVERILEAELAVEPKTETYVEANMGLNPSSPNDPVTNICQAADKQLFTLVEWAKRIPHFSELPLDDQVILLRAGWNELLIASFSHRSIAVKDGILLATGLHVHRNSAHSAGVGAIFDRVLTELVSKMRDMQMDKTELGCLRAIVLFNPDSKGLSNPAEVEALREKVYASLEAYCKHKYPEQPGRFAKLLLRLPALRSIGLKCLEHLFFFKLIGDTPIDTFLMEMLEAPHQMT
How it was run: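 RXRa-UAS-bla HEK293T cells (GAL4 beta-lactamase reporter) were treated with compounds at 11 concentrations in triplicate for 16 h at 37C/5% CO2, then loaded with CCF4-AM substrate for 2 h at room temperature; activity is the 460:530 nm ratio versus DMSO baseline.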

[12] = CEETOX_H295R_CORTIC_noMTC: CeeTox H295R High-throughput Steroidogenesis Assay for Corticosterone (CORTIC), maximum tolerated concentration (MTC) filtered results only (AID 2283917; active = hit-call score of the fitted dose curve at least 0.9, where 1 is the maximum; inactive = score below 0.9); settings: actives raise or lower the signal
How it was run: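 H295R adrenal cells pre-stimulated 48 h with 10 uM forskolin, then exposed 48 h to chemical in 0.1% DMSO; corticosterone in medium quantified by HPLC-MS/MS, fitted bidirectionally versus DMSO without MTT-based concentration filtering.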

[13] = CEETOX_H295R_DOC_noMTC: CeeTox H295R High-throughput Steroidogenesis Assay for DOC, maximum tolerated concentration (MTC) filtered results only (AID 2283918; active = hit-call score of the fitted dose curve at least 0.9, where 1 is the maximum; inactive = score below 0.9); settings: actives raise or lower the signal
How it was run: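 H295R cells prestimulated 48 h with 10 uM forskolin, then exposed 48 h to chemical in 0.1% DMSO. 11-Deoxycorticosterone in medium measured by MTBE extraction and HPLC-MS/MS; bidirectional fit vs DMSO, no MTC filter.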

[14] = CEETOX_H295R_PROG_noMTC: CeeTox H295R High-throughput Steroidogenesis Assay for Progesterone (PROG), maximum tolerated concentration (MTC) filtered results only (AID 2283920; active = hit-call score of the fitted dose curve at least 0.9, where 1 is the maximum; inactive = score below 0.9); settings: actives raise or lower the signal
How it was run: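 H295R cells, prestimulated 48 h with 10 uM forskolin, exposed 48 h to chemical in 0.1% DMSO. Medium progesterone quantified by MTBE extraction and HPLC-MS/MS; bidirectional fit versus DMSO, concentrations not MTT-filtered.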

THRB (gene 7068) [15] = biological target: THRB (gene 7068) (UniProt P10828); experiment: TOX21_TRB_BLA_Agonist_Followup_ratio: Tox21 Thyroid Hormone Receptor beta Agonism Beta-lactamase (BLA) Follow-Up Assay, Ratio (AID 2283954)
How it was run: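 Human TRβ LBD–GAL4 DBD fusion in GeneBLAzer UAS-bla HEK293T cells; 11 concentrations in triplicate, 18 h at 37°C/5% CO2, T3 as agonist control. CCF4-AM substrate 2 h at room temperature; 460:530 nm ratio fitted for gain of signal versus DMSO.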

[16] = TOX21_TR_RXR_BLA_Agonist_Followup_viability: Viability Assessment in the Tox21 Thyroid Hormone Receptor beta Retinoid X Receptor alpha (RXRa) Agonism Beta-lactamase (BLA) Follow-Up Assay (AID 2283970)
How it was run: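 RXRa-UAS-bla HEK293T cells seeded at 2,500/well in phenol red-free DMEM with 2% charcoal-stripped FBS, exposed to compound 16h at 37C/5% CO2 in qHTS. Viability read by CellTiter-Glo ATP luminescence; bidirectional fitting against DMSO baseline, signal loss indicating cytotoxicity.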

[17] = TOX21_TRB_BLA_Antagonist_Followup_viability: Viability Assessment in the Tox21 Thyroid Hormone Receptor beta Antagonism Beta-lactamase (BLA) Follow-Up Assay (AID 2283961)
How it was run: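 In the same wells as the reporter read, cell health was gauged by CellTiter-Glo ATP luminescence, with signal loss indicating reduced viability. Cells had been exposed to test compounds for 18 h.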

[18] = TOX21_TR_RXR_BLA_Antagonist_Followup_viability: Viability Assessment in the Tox21 Thyroid Hormone Receptor beta Retinoid X Receptor alpha (RXRa) Antagonism Beta-lactamase (BLA) Follow-Up Assay (AID 2283979)
How it was run: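 RXRa-bla HEK293T cells (2,500/well, phenol red-free DMEM, 2% charcoal-stripped FBS) were attached 5 h, then exposed to compounds at 11 concentrations in triplicate for 16 h at 37C. Viability measured by CellTiter-Glo ATP luminescence, bidirectional fitting versus DMSO.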

Measured: AC50

CCCCCCCCCCCCCCCC(=O)OC[C@H](O)[C@H]1OC(=O)C(O)=C1O
active: DIO1 (gene 1733) 89.6 µM

C[C@H]1C[C@H]2[C@@H]3CCC4=CC(=O)C=C[C@]4(C)[C@@]3(F)[C@@H](O)C[C@]2(C)[C@@]1(O)C(=O)COP(=O)(O)O
inactive: PGR (gene 5241) [1] | [2] | [3] | [4] | [5]

O=c1cc(-c2ccccc2)oc2cc(O)cc(O)c12
active: PGR (gene 5241) [1] 8.76 µM | PGR (gene 5241) [7] 31 µM
inactive: PGR (gene 5241) [6] | [2] | [3] | PGR (gene 5241) [8] | [4] | [5]

O=C(Oc1ccccc1)c1ccc(O)cc1
inactive: PGR (gene 5241) [1] | [2] | [3] | [5]

C#C[C@]1(O)CC[C@H]2[C@@H]3CCC4=Cc5oncc5C[C@]4(C)[C@H]3CC[C@@]21C
active: PGR (gene 5241) [1] 0.0919 µM
inactive: [2] | [3] | PGR (gene 5241) [8] | [4] | [5]

CCCCCCCCCCCCCC(=O)O
active: DIO1 (gene 1733) 166 µM

CCCc1c(OCCCOc2ccc(OCC(=O)O)cc2)ccc(C(C)=O)c1O
inactive: PGR (gene 5241) [6] | [2] | [3] | PGR (gene 5241) [7] | [4] | [5]
active: PGR (gene 5241) [1] 31.5 µM | PGR (gene 5241) [8] 63.6 µM

CC(CCO)CCCC(C)(C)O (stereo not drawn)
active: [9] 1.44 µM
inactive: THRA (gene 7067) | THRB (gene 7068) [10] | [11]

COC(=O)C1=C(C)NC(C)=C(C(=O)OCCN(C)Cc2ccccc2)C1c1cccc([N+](=O)[O-])c1 (stereo not drawn)
active: PGR (gene 5241) [1] 25 µM | [2] 79.9 µM | [3] 72.7 µM | PGR (gene 5241) [8] 21.8 µM
inactive: [4] | [5]

C[C@H]1C[C@@H]2[C@H]([C@@H](O)C[C@@]3(C)[C@H]2CC[C@]3(O)C(=O)CO)[C@@]2(C)C=CC(=O)C=C12
active: PGR (gene 5241) [6] 58.7 µM | PGR (gene 5241) [7] 0.334 µM
inactive: PGR (gene 5241) [1] | [2] | [3]

CC1CC(OC(=O)c2ccccc2O)CC(C)(C)C1 (stereo not drawn)
inactive: [12] | [13] | [14]

Cc1ccc(C(C)C)cc1O
active: [14] 41.4 µM
inactive: [12] | [13]

Cc1cccc(C)c1[N+](=O)[O-]
inactive: [9] | THRA (gene 7067) | THRB (gene 7068) [15] | THRB (gene 7068) [10] | [11] | [16]

Nc1ccc(S(N)(=O)=O)cc1
inactive: THRA (gene 7067) | THRB (gene 7068) [15] | THRB (gene 7068) [10] | [11] | [16]

CC(=O)OCCC(C)CC(C)(C)C (stereo not drawn)
inactive: [9] | THRA (gene 7067) | THRB (gene 7068) [15] | THRB (gene 7068) [10] | [11]

C[C@]12CC[C@H]3[C@@H](CCC4=CC(=O)CC[C@@]43C)[C@@H]1CC[C@@H]2C(=O)CO
inactive: PGR (gene 5241) [1] | [2] | [3] | PGR (gene 5241) [8] | [4] | [5]

CC(=O)O[C@]1(C(C)=O)CC[C@H]2[C@@H]3C[C@H](C)C4=CC(=O)CC[C@]4(C)[C@H]3CC[C@@]21C
inactive: [17] | [18]

CC(=O)[C@H]1CC[C@H]2[C@@H]3CC=C4C[C@@H](O)CC[C@]4(C)[C@H]3CC[C@]12C
inactive: PGR (gene 5241) [1] | [2] | [3] | PGR (gene 5241) [8] | [5]
